Experimental data reported in PubChem BioAssay AID1159580 (chemical genetic matrix, 2015).
The whole screen tested about 5,500 compounds, of which about 2,000 (36%) were called active. Roughly 18% stayed inconclusive and do not appear here. Rule as the data show it: active = normalized growth mostly below about 0.91 (no sharp cut-off); inconclusive = no clear call, values can overlap the other calls; inactive = mostly above about 0.92. The list shows a part of the results.

Assay: chemical genetic growth profiling, strain panel (AID 1159580);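 also: tested at 20 µM; growth read once vehicle control cultures reached saturation at 30 °C; 1 = growth at the plate median or of vehicle wells; lower values mean less growth of the strain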
Settings: growth OD
[1] = S. cerevisiae deletion strains, locus YAL013W, strain DEP1, stronger effect = lower value
[2] = S. cerevisiae deletion strains, locus YBR229C, strain ROT2, stronger effect = lower value
[3] = S. cerevisiae deletion strains, locus YDL101C, strain DUN1, stronger effect = lower value
[4] = S. cerevisiae deletion strains, locus YDR150W, strain NUM1, stronger effect = lower value
[5] = S. cerevisiae deletion strains, locus YEL061C, strain CIN8, stronger effect = lower value
[6] = S. cerevisiae deletion strains, locus YGR078C, strain PAC10, stronger effect = lower value
[7] = S. cerevisiae deletion strains, locus YHR030C, strain SLT2, stronger effect = lower value
[8] = S. cerevisiae deletion strains, locus YHR087W, strain rtc3, stronger effect = lower value
[9] = S. cerevisiae deletion strains, locus YJR043C, strain POL32, stronger effect = lower value
[10] = S. cerevisiae deletion strains, locus YJR075W, strain HOC1, stronger effect = lower value
[11] = S. cerevisiae deletion strains, locus YLR039C, strain RIC1, stronger effect = lower value
[12] = S. cerevisiae deletion strains, locus YLR058C, strain SHM2 (second series), stronger effect = lower value
[13] = S. cerevisiae deletion strains, locus YLR085C, strain ARP6, stronger effect = lower value
[14] = S. cerevisiae deletion strains, locus YLR262C, strain YPT6, stronger effect = lower value
[15] = S. cerevisiae deletion strains, locus YML094W, strain GIM5, stronger effect = lower value
[16] = S. cerevisiae deletion strains, locus YMR219W, strain ESC1, stronger effect = lower value
[17] = S. cerevisiae deletion strains, locus YMR263W, strain SAP30, stronger effect = lower value
[18] = S. cerevisiae deletion strains, locus YMR307W, strain GAS1, stronger effect = lower value
[19] = S. cerevisiae deletion strains, locus YNL153C, strain GIM3, stronger effect = lower value
[20] = S. cerevisiae deletion strains, locus YNL298W, strain CLA4 (second series), stronger effect = lower value
[21] = S. cerevisiae deletion strains, locus YNL322C, strain KRE1, stronger effect = lower value
[22] = S. cerevisiae deletion strains, locus YNR030W, strain Alg12, stronger effect = lower value
[23] = S. cerevisiae deletion strains, locus YOL006C, strain TOP1, stronger effect = lower value
[24] = S. cerevisiae deletion strains, locus YPL055C, strain LGE1, stronger effect = lower value
[25] = S. cerevisiae deletion strains, locus YPL241C, strain CIN2, stronger effect = lower value
[26] = S. cerevisiae deletion strains, locus YPR135W, strain CTF4, stronger effect = lower value
[27] = S. cerevisiae strains, strain wild type, stronger effect = lower value

Measured: normalized growth

O=C(O)/C=C/C(=O)Nc1ccc(-n2nc(C(F)(F)F)cc2C(F)(F)F)cc1
inactive: [1] 0.987 | [2] 1 | S. cerevisiae deletion strains, locus YCL061C, strain MRC1, stronger effect = lower value 1.01 | [3] 0.97 | S. cerevisiae deletion strains, locus YDL134C, strain PPH21, stronger effect = lower value 1.02 | [4] 0.992 | [5] 1.03 | [6] 1.01 | [7] 1.11 | [8] 0.995 | S. cerevisiae deletion strains, locus YJL187C, strain SWE1, stronger effect = lower value 1.01 | [9] 1 | [10] 1.08 | S. cerevisiae deletion strains, locus YKL190W, strain CNB1, stronger effect = lower value 1.02 | [11] 1.04 | [12] 1.02 | [13] 1.07 | [14] 1.03 | [15] 1.02 | [16] 1.01 | [17] 1.02 | [18] 1.14 | S. cerevisiae deletion strains, locus YNL128W, strain TEP1, stronger effect = lower value 1.02 | [19] 0.989 | [20] 1.05 | [21] 1 | [22] 1.02 | [23] 1.09 | [24] 1 | [25] 1.01 | [26] 1.06 | [27] 1.02

Nc1ccc(-n2nc(C(F)(F)F)cc2C(F)(F)F)cc1
active: [7] 0.661 | [13] 0.603 | [25] 0.825
inactive: [1] 1 | [2] 0.986 | [3] 1 | [4] 0.902 | [5] 0.998 | [6] 1.01 | S. cerevisiae deletion strains, locus YGR229C, strain SMI1, stronger effect = lower value 0.99 | [8] 1.01 | [9] 0.992 | [10] 0.938 | [11] 0.842 | [12] 0.975 | [14] 0.904 | [15] 0.975 | [16] 0.986 | [17] 0.963 | [19] 1 | [20] 0.855 | [21] 0.969 | [22] 0.951 | [23] 0.866 | [24] 0.929 | [26] 0.694 | [27] 0.974

Oc1ccc2c3c1O[C@H]1c4[nH]c5ccccc5c4C[C@@]4(O)C(C2)N(CC2CC2)CCC314 (some centres undefined)
inactive: [1] 0.989 | S. cerevisiae deletion strains, locus YAL040C, strain CLN3, stronger effect = lower value 1 | S. cerevisiae deletion strains, locus YCL061C, strain MRC1 (second series), stronger effect = lower value 1.01 | S. cerevisiae deletion strains, locus YDR363W, strain ESC2, stronger effect = lower value 1.02 | S. cerevisiae deletion strains, locus YER002W, strain NOP16, stronger effect = lower value 1.02 | [6] 1.02 | [17] 1.01 | [18] 0.993 | S. cerevisiae deletion strains, locus YNL175C, strain NOP13, stronger effect = lower value 1.02 | S. cerevisiae deletion strains, locus YNL197C, strain WHI3, stronger effect = lower value 1 | S. cerevisiae deletion strains, locus YNL224C, strain SQS1, stronger effect = lower value 1.01 | [21] 0.999 | S. cerevisiae deletion strains, locus YOR083W, strain WHI5 (second series), stronger effect = lower value 1.01 | [24] 0.987

Fc1ccc(NC(=S)N2CCCN(Cc3ccc(Cl)cc3Cl)CC2)cc1
active: S. cerevisiae deletion strains, locus YLR113W, strain HOG1, stronger effect = lower value 0.821
inactive: S. cerevisiae deletion strains, locus YAR019C, strain CDC15, stronger effect = lower value 0.989 | S. cerevisiae deletion strains, locus YBL105C, strain PKC1, stronger effect = lower value 0.984 | S. cerevisiae deletion strains, locus YBR135W, strain CKS1, stronger effect = lower value 0.992 | S. cerevisiae deletion strains, locus YBR136W, strain MEC1, stronger effect = lower value 0.985 | S. cerevisiae deletion strains, locus YBR160W, strain CDC28, stronger effect = lower value 0.982 | S. cerevisiae deletion strains, locus YDL017W, strain CDC7, stronger effect = lower value 0.982 | S. cerevisiae deletion strains, locus YDL028C, strain MPS1, stronger effect = lower value 0.99 | [3] 0.985 | S. cerevisiae deletion strains, locus YDL108W, strain KIN28, stronger effect = lower value 0.992 | S. cerevisiae deletion strains, locus YDL132W, strain cdc53, stronger effect = lower value 0.989 | S. cerevisiae deletion strains, locus YDL214C, strain PRR2, stronger effect = lower value 0.987 | S. cerevisiae deletion strains, locus YDR052C, strain DBF4, stronger effect = lower value 0.986 | S. cerevisiae deletion strains, locus YDR054C, strain cdc34, stronger effect = lower value 0.982 | S. cerevisiae deletion strains, locus YDR226W, strain ADK1, stronger effect = lower value 0.973 | S. cerevisiae deletion strains, locus YDR477W, strain SNF1, stronger effect = lower value 1 | S. cerevisiae deletion strains, locus YER123W, strain YCK3, stronger effect = lower value 1.02 | S. cerevisiae deletion strains, locus YER133W, strain GLC7, stronger effect = lower value 1 | S. cerevisiae deletion strains, locus YFL009W, strain cdc4, stronger effect = lower value 0.992 | S. cerevisiae deletion strains, locus YFL029C, strain CAK1, stronger effect = lower value 0.979 | S. cerevisiae deletion strains, locus YFR003C, strain YPI1, stronger effect = lower value 0.984 | S. cerevisiae deletion strains, locus YFR019W, strain FAB1, stronger effect = lower value 0.998 | S. cerevisiae deletion strains, locus YFR028C, strain CDC14, stronger effect = lower value 0.997 | S. cerevisiae deletion strains, locus YGR040W, strain KSS1, stronger effect = lower value 1.01 | S. cerevisiae deletion strains, locus YGR052W, strain FMP48, stronger effect = lower value 1.09 | S. cerevisiae deletion strains, locus YGR092W, strain DBF2, stronger effect = lower value 1.01 | [7] 0.903 | S. cerevisiae deletion strains, locus YHR079C, strain IRE1, stronger effect = lower value 0.964 | S. cerevisiae deletion strains, locus YHR082C, strain KSP1, stronger effect = lower value 1.15 | S. cerevisiae deletion strains, locus YHR205W, strain SCH9, stronger effect = lower value 0.989 | S. cerevisiae deletion strains, locus YIL147C, strain SLN1, stronger effect = lower value 0.977 | S. cerevisiae deletion strains, locus YJL095W, strain BCK1, stronger effect = lower value 1.02 | S. cerevisiae deletion strains, locus YJL128C, strain PBS2, stronger effect = lower value 0.959 | S. cerevisiae deletion strains, locus YJL157C, strain FAR1, stronger effect = lower value 1.01 | S. cerevisiae deletion strains, locus YJR016C, strain ILV3, stronger effect = lower value 0.992 | S. cerevisiae deletion strains, locus YJR066W, strain TOR1 (second series), stronger effect = lower value 0.966 | S. cerevisiae deletion strains, locus YJR066W, strain TOR1, stronger effect = lower value 1.11 | S. cerevisiae deletion strains, locus YKL048C, strain ELM1, stronger effect = lower value 0.981 | S. cerevisiae deletion strains, locus YKL067W, strain YNK1, stronger effect = lower value 0.989 | S. cerevisiae deletion strains, locus YKL101W, strain HSL1, stronger effect = lower value 0.987 | S. cerevisiae deletion strains, locus YKL193C, strain SDS22, stronger effect = lower value 0.994 | S. cerevisiae deletion strains, locus YKL203C, strain TOR2, stronger effect = lower value 1.05 | S. cerevisiae deletion strains, locus YLR133W, strain CKI1, stronger effect = lower value 1.01 | S. cerevisiae deletion strains, locus YLR403W, strain SFP1, stronger effect = lower value 1.01 | S. cerevisiae deletion strains, locus YML070W, strain DAK1, stronger effect = lower value 1 | S. cerevisiae deletion strains, locus YMR001C, strain CDC5, stronger effect = lower value 0.992 | S. cerevisiae deletion strains, locus YMR205C, strain PFK2 (second series), stronger effect = lower value 0.994 | S. cerevisiae deletion strains, locus YMR277W, strain FCP1, stronger effect = lower value 0.992 | S. cerevisiae deletion strains, locus YNL006W, strain LST8, stronger effect = lower value 0.987 | S. cerevisiae deletion strains, locus YNL020C, strain ARK1, stronger effect = lower value 1 | S. cerevisiae deletion strains, locus YNL161W, strain CBK1, stronger effect = lower value 0.98 | S. cerevisiae deletion strains, locus YNL183C, strain NPR1, stronger effect = lower value 1.09 | S. cerevisiae deletion strains, locus YNL207W, strain RIO2, stronger effect = lower value 0.984 | S. cerevisiae deletion strains, locus YNL222W, strain SSU72, stronger effect = lower value 0.992 | S. cerevisiae deletion strains, locus YNL307C, strain MCK1 (second series), stronger effect = lower value 1 | S. cerevisiae deletion strains, locus YOL078W, strain AVO1, stronger effect = lower value 0.996 | S. cerevisiae deletion strains, locus YOL136C, strain PFK27, stronger effect = lower value 1.01 | S. cerevisiae deletion strains, locus YOR061W, strain CKA2, stronger effect = lower value 1.01 | S. cerevisiae deletion strains, locus YOR119C, strain RIO1, stronger effect = lower value 1.08 | S. cerevisiae deletion strains, locus YOR231W, strain MKK1, stronger effect = lower value 0.985 | S. cerevisiae deletion strains, locus YOR329C, strain SCD5, stronger effect = lower value 0.986 | S. cerevisiae deletion strains, locus YPL031C, strain PHO85, stronger effect = lower value 1.02 | S. cerevisiae deletion strains, locus YPL153C, strain RAD53, stronger effect = lower value 1.02 | S. cerevisiae deletion strains, locus YPL204W, strain HRR25, stronger effect = lower value 0.982 | S. cerevisiae deletion strains, locus YPL209C, strain IPL1, stronger effect = lower value 0.983 | S. cerevisiae deletion strains, locus YPL256C, strain CLN2, stronger effect = lower value 0.888 | S. cerevisiae deletion strains, locus YPR025C, strain CCL1, stronger effect = lower value 0.987 | S. cerevisiae deletion strains, locus YPR106W, strain ISR1, stronger effect = lower value 0.99 | S. cerevisiae deletion strains, locus YPR111W, strain DBF20, stronger effect = lower value 0.975 | S. cerevisiae deletion strains, strain NNK1, stronger effect = lower value 0.983 | S. cerevisiae deletion strains, strain TSCII, stronger effect = lower value 0.984
